Laboratory results published in PubChem BioAssay (NCATS).
Where “and” joins values, the source holds several entries; their conditions need not be identical. Equal values may be shown once. Results filed as inconclusive are left out. Calls of active or inactive are those of the source. Calls follow the shape of the dose curve; as a rule, active = well fitted curve in the direction sought with a large enough effect; inconclusive = small, poorly fitted or top-dose-only effect, or another doubt; inactive = no such curve, though single readings can be large; an effect the other way counts as inactive or inconclusive.

Columns and labels:
[1] = qHTS of pediatric cancer cell lines to identify multiple opportunities for drug repurposing: Primary screen for control Hh wild type fibroblast cells (AID 1347106); also: nearly all actives have a fitted effect of over 55% in size
In short: (§1)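 Viability after 48 h compound treatment at 37C, 500-1,000 cells/well, read as ATP luminescence with CellTiter-Glo. Primary screens used 11-point (MIPE, 0.78 nM-46 µM) or 8-point (NPC, 0.59 nM-46 µM) final concentrations; follow-up screens used 11-point dilutions.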

[2] = qHTS of pediatric cancer cell lines to identify multiple opportunities for drug repurposing: Primary screen for Rh30 cells (AID 1347107); also: nearly all actives have a fitted effect of over 75% in size
In short: as §1

[3] = qHTS of pediatric cancer cell lines to identify multiple opportunities for drug repurposing: Primary screen for Rh41 cells (AID 1347108); also: nearly all actives have a fitted effect of over 70% in size
In short: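 500-1,000 cells/well; 5 h pre-incubation 37 °C/5% CO2; compound pinned; 48 h; CellTiter-Glo, 15 min RT; luminescence. MIPE 11-pt from 0.78 nM, NPC 8-pt from 0.59 nM final. Bortezomib 2.3 µM final as positive control.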

[4] = qHTS of pediatric cancer cell lines to identify multiple opportunities for drug repurposing: Confirmatory screen for NB1643 cells (AID 1347109); also: nearly all actives have a fitted effect of over 45% in size
In short: as §1

[5] = qHTS of pediatric cancer cell lines to identify multiple opportunities for drug repurposing: Confirmatory screen for A673 cells (AID 1347110); also: nearly all actives have a fitted effect of over 65% in size
In short: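 Viability was read as ATP luminescence (CellTiter-Glo) after 48 h of compound exposure at 37 C in A673 cells seeded at 500-1,000/well. Titrations reached 46 uM final, with 11 points in the confirmatory screen. Concentration-response curves were fitted directly.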

[6] = qHTS of pediatric cancer cell lines to identify multiple opportunities for drug repurposing: Confirmatory screen for SK-N-MC cells (AID 1347111);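 also: cells exposed to compound for 48 h before the readout; nearly all actives have a fitted effect of over 70% in size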
In short: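 SK-N-MC cells at 500-1,000 cells/well in growth media were pre-incubated 5 h, then exposed to compounds at 11-point dilutions for 48 h at 37 degrees C, 5% CO2. Viability was read as CellTiter-Glo luminescence.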

[7] = qHTS of pediatric cancer cell lines to identify multiple opportunities for drug repurposing: Confirmatory screen for BT-12 cells (AID 1347112); also: nearly all actives have a fitted effect of over 55% in size
In short: as §1

[8] = qHTS of pediatric cancer cell lines to identify multiple opportunities for drug repurposing: Confirmatory screen for LAN-5 cells (AID 1347113); also: nearly all actives have a fitted effect of over 65% in size
In short: as §1

[9] = qHTS of pediatric cancer cell lines to identify multiple opportunities for drug repurposing: Confirmatory screen for SJ-GBM2 cells (AID 1347116); also: nearly all actives have a fitted effect of over 60% in size
In short: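 Viability measured as metabolically active cells via CellTiter-Glo luminescence following 48 hours of compound exposure, 11-point dilutions in confirmatory testing. 500-1,000 cells/well plated 5 hours before dosing; controls were DMSO and 2.3 µM bortezomib.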

[10] = qHTS of pediatric cancer cell lines to identify multiple opportunities for drug repurposing: Confirmatory screen for BT-37 cells (AID 1347117); also: nearly all actives have a fitted effect of over 55% in size
In short: as §1

[11] = qHTS of pediatric cancer cell lines to identify multiple opportunities for drug repurposing: Confirmatory screen for TC32 cells (AID 1347118); also: nearly all actives have a fitted effect of over 65% in size
In short: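 Luminescent CellTiter-Glo read-out of metabolically active TC32 cells after 48 h compound exposure. Primary: MIPE 11-point, 0.78 nM–46 µM; NPC 8-point, 0.59 nM–46 µM. Confirmatory: 11-point dilutions.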

[12] = qHTS of pediatric cancer cell lines to identify multiple opportunities for drug repurposing: Confirmatory screen for MG 63 (6-TG R) cells (AID 1347119); also: nearly all actives have a fitted effect of over 55% in size
In short: as §1

[13] = qHTS of pediatric cancer cell lines to identify multiple opportunities for drug repurposing: Confirmatory screen for control Hh wild type fibroblast cells (AID 1347121); also: nearly all actives have a fitted effect of over 70% in size
In short: as §1

[14] = qHTS of pediatric cancer cell lines to identify multiple opportunities for drug repurposing: Confirmatory screen for U-2 OS cells (AID 1347122); also: nearly all actives have a fitted effect of over 65% in size
In short: as §1

[15] = qHTS of pediatric cancer cell lines to identify multiple opportunities for drug repurposing: Confirmatory screen for Rh41 cells (AID 1347123); also: nearly all actives have a fitted effect of over 60% in size
In short: as §1

[16] = qHTS of pediatric cancer cell lines to identify multiple opportunities for drug repurposing: Confirmatory screen for RD cells (AID 1347124)
In short: as §1

[17] = qHTS of pediatric cancer cell lines to identify multiple opportunities for drug repurposing: Confirmatory screen for Rh18 cells (AID 1347125); also: nearly all actives have a fitted effect of over 55% in size
In short: as §1

[18] = qHTS of pediatric cancer cell lines to identify multiple opportunities for drug repurposing: Confirmatory screen for Rh30 cells (AID 1347126); also: nearly all actives have a fitted effect of over 55% in size
In short: as §1

[19] = qHTS of pediatric cancer cell lines to identify multiple opportunities for drug repurposing: Confirmatory screen for Saos-2 cells (AID 1347127); also: nearly all actives have a fitted effect of over 60% in size
In short: as §1

[20] = qHTS of pediatric cancer cell lines to identify multiple opportunities for drug repurposing: Confirmatory screen for OHS-50 cells (AID 1347128)
In short: as §1

Measured: Potency
Potency is read from the fitted curve at half-maximal effect.

NC(=O)N1c2ccccc2CC(=O)c2ccccc21
inactive: [1] | [2] | [3]

CCN(CC)CC#CCOC(=O)C(O)(c1ccccc1)C1CCCCC1 (centres undefined)
inactive: [1] | [2] | [3]

CC(C)(Sc1cc(C(C)(C)C)c(O)c(C(C)(C)C)c1)Sc1cc(C(C)(C)C)c(O)c(C(C)(C)C)c1
inactive: [1] | [2] | [3]

C[C@]12C=CC(=O)C=C1CC[C@@H]1[C@@H]2C(=O)C[C@@]2(C)[C@H]1CC[C@]2(O)C(=O)CO
inactive: [1] | [2] | [3]

CC(C)OC(=O)OCOP(=O)(CO[C@H](C)Cn1cnc2c(N)ncnc21)OCOC(=O)OC(C)C
inactive: [1] | [2] | [3]

CC(=O)[C@H]1CC[C@H]2[C@@H]3CC=C4C[C@@H](O)CC[C@]4(C)[C@H]3CC[C@]12C
inactive: [1] | [2] | [3]

Cc1cccc(Nc2ccncc2S(=O)(=O)NC(=O)NC(C)C)c1
inactive: [1] | [2] | [3]

O=C(N[C@H](CO)[C@H](O)c1ccc([N+](=O)[O-])cc1)C(Cl)Cl
inactive: [1] | [2] | [3]

CN(Cc1cc(Br)cc(Br)c1N)C1CCCCC1
inactive: [1] | [2] | [3]

O=C(O)CSCC(=O)NC1CCSC1=O (centres undefined)
inactive: [1] | [2] | [3]

Cc1ccnc2c1NC(=O)c1cccnc1N2C1CC1
inactive: [1] | [2] | [3]

COc1cnc(NS(=O)(=O)c2ccc(N)cc2)nc1
inactive: [1] | [2] | [3]

CCCCS(=N)(=O)CCC(N)C(=O)O (centres undefined)
inactive: [1] | [2] | [3]

CCN[C@H]1C[C@H](C)S(=O)(=O)c2sc(S(N)(=O)=O)cc21
inactive: [1] | [2] | [3]

Cc1oc(=O)oc1CN1CCN(c2cc3c(cc2F)c(=O)c(C(=O)O)c2n3C(C)S2)CC1 (centres undefined)
inactive: [1] | [2] | [3]

O=P(O)(O)C(O)(Cc1cccnc1)P(=O)(O)O
inactive: [1] | [2] | [3]

CN(C)CCc1c[nH]c2ccc(CS(=O)(=O)N3CCCC3)cc12
inactive: [1] | [2] | [3]

CCc1cc(C(N)=S)ccn1
inactive: [1] | [2] | [3]

CCOc1cc(N)c(Cl)cc1C(=O)NCC1CN(Cc2ccc(F)cc2)CCO1 (centres undefined)
inactive: [1] | [2] | [3]

Cc1c(-c2ccc(O)cc2)n(Cc2ccc(OCCN3CCCCCC3)cc2)c2ccc(O)cc12
inactive: [1] | [2] | [3]

CN(C)c1ccc(C(=C2C=CC(=[N+](C)C)C=C2)c2ccc(N(C)C)cc2)cc1
active: [1] 8.41 µM and 2.64 µM | [2] 11.9 µM and 5.9 µM | [3] 6.68 µM and 1.66 µM | [4] 1170 nM | [5] 1470 nM | [6] 737 nM | [7] 2330 nM | [8] 1170 nM | [9] 1170 nM | [10] 1170 nM | [11] 928 nM | [12] 827 nM | [13] 1040 nM | [14] 1850 nM | [15] 522 nM | [16] 928 nM | [17] 1470 nM | [18] 1170 nM | [19] 1310 nM | [20] 3690 nM

CC(N)C12CC3CC(CC(C3)C1)C2 (centres undefined)
inactive: [1] | [2] | [3]

CCC(C)(C)c1ccc(CC(C)CN2C[C@@H](C)O[C@@H](C)C2)cc1 (some centres undefined)
inactive: [1] | [2] | [3]

COc1c(N2CCNC(C)C2)c(F)cc2c(=O)c(C(=O)O)cn(C3CC3)c12 (centres undefined)
inactive: [1] | [2] | [3]

CC1=NN(c2ccccc2)C(=O)C1
inactive: [1] | [2] | [3]

CN1CCN(c2c(F)cc3c(=O)c(C(=O)O)cn(CCF)c3c2F)CC1
inactive: [1] | [2] | [3]

Clc1ccccc1CN1CCc2sccc2C1
inactive: [1] | [2] | [3]

C#CCN[C@@H]1CCc2ccccc21
inactive: [1] | [2] | [3]

NCCCC(O)(P(=O)(O)O)P(=O)(O)O
inactive: [1] | [2] | [3]

CCC(=O)O[C@]1(C(=O)CCl)[C@@H](C)C[C@H]2[C@@H]3CCC4=CC(=O)C=C[C@]4(C)[C@@]3(F)[C@@H](O)C[C@@]21C
active: [5] 20800 nM | [15] 26100 nM | [18] 13100 nM
inactive: all other assays above
